Inconclusive results are not listed. Unmarked numbers belong to inactive results. The source made the active and inactive calls. Unless noted, calls follow the shape of the full dose curve. Where only a bound is given, the exact number is not on record here.
Potency is read from the fitted curve at half-maximal effect.

One test can be described thus: Cell Viability - Hek293 (AID 427;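 active = compounds whose dose-response curve shows a full or clear partial loss of cell viability, called from curve shape rather than a numeric limit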;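 also: cells exposed to compound for 40 hours at 37 °C before reading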). The note with it: qHTS. The method, boiled down:
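Luminescent ATP read-out (CellTiter-Glo, 20 min RT) after 40 hr compound exposure at 37 °C in complete medium. Signal normalized to DMSO (basal) and 100 uM tamoxifen (100% inhibition); concentration-response fitted with the standard Hill equation to give AC50.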
(Quantitative high-throughput screening tests each substance at several concentrations.)
In the case of `CCCCC1C(=O)N(c2ccccc2)N(c2ccccc2)C1=O`, the Potency was > 92 µM.
Regarding `O=c1c(-c2ccc(O)cc2)coc2cc(O)ccc12`, the Potency is > 92 µM.
With `CCCNC(=O)NS(=O)(=O)c1ccc(Cl)cc1`, the Potency is > 92 µM.
For the molecule `CC(=O)c1ccc(S(=O)(=O)NC(=O)NC2CCCCC2)cc1`, the Potency is > 92 µM.
On the same count and under the same terms, the same measure for `O=C1NC(=O)C(c2ccccc2)(c2ccccc2)N1`: > 92 µM.

The next test can be described thus: Cell Viability - HepG2 (AID 433).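 Also: cells exposed to compound for 40 hours; potency for ATP loss meaning cytotoxicity.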 The following applies: qHTS. The essentials:
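In this qHTS format, a 40 h, 37 °C compound incubation of HepG2 cells in complete medium precedes a 20 min CellTiter-Glo step at room temperature. Tamoxifen and doxorubicin serve as positive controls; Hill-equation fits yield AC50.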
As to `CCCCC1C(=O)N(c2ccccc2)N(c2ccccc2)C1=O`, the Potency was > 92 µM.
On the same count and under the same terms, the same measure for `CC/C(=C(\c1ccccc1)c1ccc(OCCN(C)C)cc1)c1ccccc1`: 46.2 µM (active); for `O=c1c(-c2ccc(O)cc2)coc2cc(O)ccc12`: > 92 µM.
In the case of `CCCNC(=O)NS(=O)(=O)c1ccc(Cl)cc1`, the Potency is > 92 µM.
`CC(=O)c1ccc(S(=O)(=O)NC(=O)NC2CCCCC2)cc1`: the Potency is > 92 µM.
With `O=C1NC(=O)C(c2ccccc2)(c2ccccc2)N1`, the Potency is > 92 µM.

The next test can be described thus: Cell Viability - MRC5 (AID 434).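 Also: cells exposed to compound for 40 hours at 37 °C; potency reflects cytotoxicity seen as loss of intracellular ATP.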 The following applies: MRC5 lung fibroblast viability, qHTS. The essentials:
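ATP luminescence read-out (CellTiter-Glo, 20 min RT) after 40 hr, 37 °C compound exposure of 1500 MRC5 cells/well. Data normalized to DMSO (basal) and 100 uM tamoxifen (100% inhibition); AC50 from standard Hill equation.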
With `CCCCC1C(=O)N(c2ccccc2)N(c2ccccc2)C1=O`, the Potency was > 92 µM.
Take `CC/C(=C(\c1ccccc1)c1ccc(OCCN(C)C)cc1)c1ccccc1`: the Potency was 60.3 µM (active).
On the same count and under the same terms, for `O=C(O)c1cc(O)c2c(c1)C(=O)c1cccc(O)c1C2=O` the value was > 92 µM; for `O=c1c(-c2ccc(O)cc2)coc2cc(O)ccc12`, > 92 µM; for `CCCNC(=O)NS(=O)(=O)c1ccc(Cl)cc1`, > 92 µM.
On the same count and under the same terms, the same measure for `CC(=O)c1ccc(S(=O)(=O)NC(=O)NC2CCCCC2)cc1`: > 92 µM.
Still for that read-out and setting: the same measure for `O=C1NC(=O)C(c2ccccc2)(c2ccccc2)N1`: > 92 µM.

A further test is described as follows: Cell Viability - SK-N-SH (AID 435).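 Also: compound exposure lasted 40 h at 37 °C.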 The following applies: SK-N-SH neuroblastoma cell viability qHTS. The method, boiled down:
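Human neuroblastoma line, 40 h exposure at 37 °C, ATP quantified via luciferase luminescence; DMSO and 100 uM tamoxifen define 0 and 100% inhibition for AC50 fitting.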
With `CCCCC1C(=O)N(c2ccccc2)N(c2ccccc2)C1=O`, the Potency is > 92 µM.
In the case of `CC/C(=C(\c1ccccc1)c1ccc(OCCN(C)C)cc1)c1ccccc1`, the Potency was 49.1 µM (active).
Take `O=c1c(-c2ccc(O)cc2)coc2cc(O)ccc12`: the Potency is > 92 µM.
On to `CCCNC(=O)NS(=O)(=O)c1ccc(Cl)cc1`, for which the Potency is > 92 µM.
Same read-out and setting: the same measure for `CC(=O)c1ccc(S(=O)(=O)NC(=O)NC2CCCCC2)cc1`: > 92 µM; for `O=C1NC(=O)C(c2ccccc2)(c2ccccc2)N1`: > 92 µM.

(Values after PubChem BioAssay (NCATS).)
